According to PubChem BioAssay (NCI):
The panel holds about 83,000 compounds, 20% with a hit somewhere; the sample as a whole holds those more often.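 Each cell line was grown in a 96-well plate and treated with one concentration of compound for 48 hours. Values below 10 were considered active.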 Unmarked numbers belong to inactive results. Active and inactive are the calls of the source.

Experiments:
Experiment in all cases: NCI-60 one-dose screen, 48 h (100 = growth as untreated, 0 = no growth, -100 = all killed)
Settings in all cases: 10 µM
[1] = system: HCT-15 colon
[2] = system: HT29 colon
[3] = system: SNB-75 CNS
[4] = system: SNB-19 CNS
[5] = system: U251 CNS
[6] = system: SK-MEL-5 melanoma
[7] = system: UACC-62 melanoma
[8] = system: LOX IMVI melanoma
[9] = system: SK-MEL-28 melanoma
[10] = system: SK-MEL-2 melanoma
[11] = system: EKVX NSCLC
[12] = system: TK-10 renal
[13] = system: ACHN renal
[14] = system: CAKI-1 renal
[15] = system: A498 renal
[16] = system: CCRF-CEM leukemia
[17] = system: MOLT-4 leukemia
[18] = system: SN12C renal
[19] = system: UO-31 renal
[20] = system: PC-3 prostate

| Compound | growth [1] [%] | growth [2] | growth [3] | growth [4] [%] | growth [5] | growth [6] | growth [7] | growth [8] | growth [9] [%] | growth [10] | growth [11] [%] | growth [12] [%] | growth [13] | growth [14] | growth [15] | growth [16] | growth [17] | growth [18] [%] | growth [19] | growth [20] [%] |
| --- | --- | --- | --- | --- | --- | --- | --- | --- | --- | --- | --- | --- | --- | --- | --- | --- | --- | --- | --- | --- |
| CC(=O)/C(=C\c1ccc(Cl)cc1)c1ccccc1 | 10.3 | 2.71% (active) | 37.4% | 29.7 | 13.6% | -35.6% (active) | 29.2% | 0.385% (active) | 65 | 39.3% | 32.9 | 57.1 | 29.6% | 15.6% | 15.7% | 11.1% | 11.9% | – | – | – |
| FC(F)(F)c1ccc(-c2cnc(Br)nc2NC2CCCCCC2)cc1 | 73.1 | 22.3% | 63.2% | 42.9 | 12.1% | – | 14.4% | – | 36.1 | 13.2% | – | 36.6 | 10.4% | 72.6% | 81.3% | 28.5% | 57% | 21.9 | 34.7% | – |
| COc1ccc(-c2nsc3c2NC(=O)CC3c2ccc(Cl)cc2)cc1 (stereo unspecified) | 86.3 | 89.8% | 91.2% | 95.9 | 93.3% | 81.8% | 73.4% | 90.4% | 103 | 77.2% | – | 83.9 | 82.7% | 80.2% | 83.3% | 74.4% | 66.9% | 83.8 | – | – |
| Nc1nc(SCC#CCCl)c2[nH]cnc2n1 | 45.1 | – | 63% | 57.1 | 43.8% | 29.5% | 44% | 27.8% | 72.8 | 57.2% | 54.4 | 37 | 44% | 9.59% (active) | 53.8% | 23.3% | 35.8% | 44.8 | -6.63% (active) | 62.6 |
| O=C(Nc1cccc(-c2nc3ccccc3[nH]2)c1)c1cccc(NC(=O)c2ccco2)c1 | 50.9 | 27.6% | 72.2% | 89.4 | 61.8% | 43.4% | -71.7% (active) | 41.8% | 30.3 | 101% | – | – | 86% | 77.6% | 83.6% | 68.3% | 86.4% | 79.1 | 73.2% | – |
| COc1ccc(-c2nnc(N3CCN(C(=O)CN4CCN(c5ccc(Cl)cc5)CC4)CC3)nc2-c2ccc(OC)cc2)cc1 | 76.8 | 37.3% | 81.4% | 94.7 | 80.3% | 51% | 58.8% | 75.9% | 86.7 | 65.7% | 45.4 | 90.6 | 85% | – | 73.7% | 47.2% | 8.77% (active) | 57.5 | – | – |
| CC(CNC(Cc1ccccc1)c1ccccc1)NC(Cc1ccccc1)c1ccccc1 (stereo unspecified) | 30.6 | 4% (active) | 68.9% | 61.7 | 34.3% | 14.2% | 61.4% | -5.75% (active) | 64.2 | 73.3% | 26.8 | 60.6 | 47.7% | 15.6% | 74.5% | 35.2% | 14.9% | – | 37.6% | – |
| CCOC(=S)Sc1ccc([N+](=O)[O-])cc1[N+](=O)[O-] | 82.8 | 0.214% (active) | 99.5% | 111 | 90.4% | 88.4% | 99% | 14.3% | 67.5 | 91.4% | 98 | – | 60.4% | 29.9% | 88.2% | 14.4% | 48.5% | – | – | – |
| COc1ccc(CCc2nc3cc(-c4c(C)noc4C)ccc3n2CCN2CCOCC2)cc1 | 52.8 | 12.8% | 27.8% | 48.9 | 17% | -0.324% (active) | 20% | 50.2% | 33.6 | 49.6% | – | 24 | -0.152% (active) | 57.2% | 58.6% | 42.7% | 73% | 31.2 | – | – |
| CCc1ccc(-c2nnc(COc3ccc(-c4nc5cc(Cl)c(Cl)cc5[nH]4)cc3OC)o2)cc1 | 44.9 | 62.1% | 48.4% | 68.3 | 29.1% | 84.9% | 78.8% | 43.3% | 67.1 | 87.8% | – | 75.7 | 31% | 78.6% | 65.2% | – | 69.8% | 21.9 | 91.1% | – |
| CC(=O)Oc1ccc(C2=Cc3ccc(OC(C)=O)cc3OC2C)cc1 (stereo unspecified) | 48.4 | – | 49% | 85.2 | 43.3% | 50.2% | 45% | 44.4% | 62.1 | 61% | 56.7 | 82.7 | 10% | 43.6% | 82.6% | 24.3% | 36.7% | 66.9 | 18.6% | 66.3 |
| COc1cc(/C=C/C(=O)c2cc(-c3ccc(C(F)(F)F)cc3)ccc2O)cc(OC)c1OC | 60 | 60.5% | 78.6% | 75.4 | 69% | 47.2% | 53.5% | – | 92.2 | 70.1% | 61.2 | 98 | 68.4% | 47.2% | 82.6% | 7.45% (active) | 15.5% | 66.7 | 46.7% | – |
| CC(=O)[C@H]1CC[C@H]2[C@@H]3CC[C@@H]4CC=C(C=O)C[C@]4(C)[C@H]3CC[C@]12C | 96.7 | 90.7% | 80.5% | 97.8 | 88.5% | 90.3% | 79.1% | 93.7% | 93.9 | 99.3% | – | 85.2 | 92.4% | 88.5% | 76.8% | 82.6% | 72.8% | 93.4 | 84.8% | – |
| Fc1ccc2[nH]c3c(NCCCN4CCOCC4)ncnc3c2c1 | 91.1 | 66.1% | -0.656% (active) | 91.7 | 41.1% | 92.2% | 92.3% | 69.1% | 104 | 65.7% | – | 12.7 | 23.9% | 25.2% | 130% | 74.7% | 83.1% | 63.8 | 45.9% | – |
| CCC(OC(=O)CC(C)C)c1ccccc1 (stereo unspecified) | 101 | 93.6% | 91.1% | 105 | 86.9% | 100% | 102% | 96.1% | 106 | 100% | 99.4 | 91.1 | 104% | 97.9% | 102% | 104% | 98.1% | – | 95.1% | – |
| CCCN(CCC)CCCNC(=O)c1cc2c(-c3ccc(OC)c(OC)c3)nn(C)c2s1 | 24.7 | 56.5% | 22.7% | 35 | 9.87% (active) | -60.8% (active) | 14.1% | 10.2% | 37.6 | -31.3% (active) | – | 55.8 | 25% | 28.5% | -0.28% (active) | – | -8.08% (active) | 20.8 | 6.68% (active) | – |
| Brc1ccc(-c2cn3ccnc3c(-c3ccc(Br)cc3)n2)cc1 | 21.6 | 9.88% (active) | 35.6% | 75.8 | 39.2% | 46.3% | 43.6% | 43.2% | 62.2 | 30.8% | – | – | 54.6% | 39.6% | 35.9% | 44.8% | 30.4% | 53.7 | 41.6% | – |
